# Only some compounds are listed: those with a hit (about 7.4% of all), similar ones and a draw of the others.
# NPC1 prom act – activates the NPC1 promoter; Huh7 NPC1 promoter luciferase reporter, 24 h; Potency, µM (series often up to 9.22 µM), without a hit: at the top dose activation, most hits filed as activators; 2.4% of 320,000 active; further: % of control where 0% means no effect; nearly all actives have a fitted effect of over 60% in size
#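 Luminescence from an NPC1 promoter-driven luciferase reporter in stably transfected Huh7 cells was measured after 24 h compound treatment at 37 °C, followed by 10 min ambient incubation with luciferase detection reagent.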
# SMN2 splice enh – increases expression of the SMN2 splice variant; Potency, µM (series often up to 46.1 µM), for the others: top-dose activity change, positive = activation, hits mostly activators; 2.8% of 210,000 active; HEK293 SMN2-luciferase splicing reporter, luminescence, 30-36 h; further: % of control where 0% means no effect; nearly all actives have a fitted effect of over 55% in size
#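 HEK293 cells carry an SMN2 minigene-luciferase reporter in which exon 7 inclusion puts luciferase in frame. Cells were seeded at 2000 cells/well, attached for 10-12 hours, then exposed to compounds for 30-36 hours at 37C before ONE-Glo luminescence.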
# FLuc counter – counter-screen for miR-21 project: firefly luciferase inhibitors or activators; P08659; purified FLuc, Km substrates, luminescence inhibition; Potency, µM (series often up to 57.5 µM), for inactives: top-dose activity change, negative = inhibition, hits mostly inhibitors; 6.9% of 360,000 active; AID 588342;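 further: plate controls were vehicle for no effect and reference inhibitor for full effect; nearly all actives have a fitted effect of over 55% in size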
# Target sequence (P08659 whole entry, looked up): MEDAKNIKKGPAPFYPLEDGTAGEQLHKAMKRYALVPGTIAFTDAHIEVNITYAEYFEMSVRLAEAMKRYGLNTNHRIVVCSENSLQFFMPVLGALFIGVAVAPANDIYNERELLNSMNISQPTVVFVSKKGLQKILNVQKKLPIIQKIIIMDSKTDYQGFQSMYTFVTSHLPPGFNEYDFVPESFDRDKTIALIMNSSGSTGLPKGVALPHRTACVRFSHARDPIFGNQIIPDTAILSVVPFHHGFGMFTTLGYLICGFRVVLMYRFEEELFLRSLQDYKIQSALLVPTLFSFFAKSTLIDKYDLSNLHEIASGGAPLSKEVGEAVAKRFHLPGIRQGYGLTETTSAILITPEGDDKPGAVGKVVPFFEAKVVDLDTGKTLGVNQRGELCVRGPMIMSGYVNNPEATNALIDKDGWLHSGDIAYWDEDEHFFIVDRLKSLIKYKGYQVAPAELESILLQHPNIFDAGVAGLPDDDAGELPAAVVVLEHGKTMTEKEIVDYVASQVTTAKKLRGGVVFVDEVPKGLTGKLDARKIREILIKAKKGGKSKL
#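 Purified P. pyralis luciferase, 10 nM final, with Km-level 10 uM D-luciferin and 10 uM ATP in 50 mM Tris acetate pH 7.5, 10 mM Mg acetate, 0.01% Tween-20, 0.05% BSA; 6-point qHTS titration about 60 µM downward; luminescence read.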
# Rab9 promoter act – activators of Rab9 promoter. 2.8% of 320,000 active. Potency, µM (titrated, usually from 9.22 µM), for inactives: top-dose activation, negative = inhibition, most hits filed as activators. AID 485297. Huh7 Rab9 promoter-luciferase reporter, luminescence, 24 h; further: % of control where 0% means no effect; nearly all actives have a fitted effect of over 60% in size
#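 Rab9 promoter-driven luciferase in stably transfected Huh7 cells; 1500 cells/well rested 2 h, exposed to compound in DMSO for 24 h at 37 °C, 5% CO2. Luminescence read 10 min after adding luciferase reagent at ambient temperature.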
# ELG1 genotoxic – genotoxicity induction in ELG1-luciferase HEK293T cells; HEK293T ELG1-luciferase reporter, luminescence, 16 h; Potency, µM (titrated, usually from 46 µM), for inactives: top-dose activity change, positive = activation, hits mostly activators; 1.3% of 330,000 active; AID 504466; further: % of control where 0% means no effect; nearly all actives have a fitted effect of over 60% in size
#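 ELG1-luciferase HEK293T cells, 2,000/well; compound pinned in; 16 hr, 37 °C, 5% CO2; ONE-Glo, 30 min RT; luminescence on CCD imager.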
# Active calls of the source: *; ? = inconclusive; / = no result given; ! = not active in a repeat; [ ] = remark or other dose. The call rests on the fitted dose curve; in most records, active means well fitted curve in the direction sought with a large enough effect; inconclusive means small, poorly fitted or top-dose-only effect, or another doubt; inactive means no such curve, though single readings can be large; an effect the other way counts as inactive or inconclusive. Potency means the concentration at half of the fitted maximal effect.
SMILES,NPC1 prom act,SMN2 splice enh,FLuc counter,Rab9 promoter act,ELG1 genotoxic
N#CCCN1C(=O)C2(OCCO2)c2ccccc21,1%,/,-1%,-5%,-3%
O=C(CN1C(=O)NC2(CCCC2)C1=O)OCc1ccccc1F,-3%,/,-2%,3%,1%
COC(=O)c1sccc1NC(=O)c1cc(-c2ccc(C)cc2C)nc2ccccc12,-1%,-29%,-2%,0%,-4%
Cc1cc(N)n(-c2ccc(C)c(C)c2)n1,22%,/,?,29%,?
Cc1ccc(-c2cc(C(=O)N3CCCC3)no2)cc1,?,0.89µM*,0.76µM*,?,0.23µM*
O=C(O/N=C1/CCCc2occc21)c1ccc(F)cc1,-5%,0%,1.9µM*,2%,-1%
CC(C)(C)C(=O)/C=c1\[nH]c(=O)/c(=C\c2ccc(F)cc2)s1,0%,-16%,24µM*,-4%,-21%
O=C(O)Cc1ccc(NC(=O)Nc2ccc(Br)cc2)cc1,3%,/,6.7µM*,-10%,0%
O=C(CSCc1ccc(Cl)cc1)Nc1ccc2c(c1)OCCO2,19%,-15%,24µM*,10%,13%
Cc1nc(SCC(=O)N(C)C2(C#N)CCCCC2)c2ccccc2n1,0%,/,24µM*,-8%,-6%
CN1CCN(C(=O)C23CC4CC(C2)CC(c2ccccc2)(C4)C3)CC1,0%,/,1%,11%,0%
COc1ccc2c(c1)CC/C(=C\Nc1ccc3c(c1)OCO3)C2=O,3.5µM*,35µM*,1.2µM*,2.5µM*,8%
CN(C(=O)/C=C/c1ccco1)c1ccccc1C(=O)O,-3%,/,-6%,-9%,0%
C=CCNc1ncnc2c1cnn2-c1ccc(OC)cc1,0.63µM*,?,3.4µM*,0.4µM*,?
O=Cc1cn(-c2ccccc2)nc1-c1cc2ccccc2oc1=O,12%,-18%,-1%,13%,5%
Cc1cc(S(=O)(=O)N2c3ccc(F)cc3CCC2C)ccc1-n1cnnn1 (centres undefined),-4%,/,2%,4%,-1%
S=C(N/N=C/c1ccc2c(c1)OCO2)NC1CC2CCC1C2 (centres undefined),21%,/,?,?,-7%
Cc1ccc(/C(N)=N/OC(=O)c2cccc(F)c2)cc1,14%,/,3µM*,16%,?
Cc1ccc(NC(=S)NC(=O)c2cccs2)cc1F,/,/,/,/,15%
COc1ccc(NC(=O)Nc2cccc(-c3cn4cccnc4n3)c2)cc1,/,5%,1.7µM*,/,/
CC(N=Cc1c(O)c2ccccc2oc1=O)C(=O)O (centres undefined),-5%,-8%,-14%,-8%,-4%
Cc1ncsc1CCOC(=O)c1cccc([N+](=O)[O-])c1,-2%,5%,19µM*!,-5%,1%
COc1ccc(-n2nc3cc(C)c(NC(=O)c4cccnc4)cc3n2)cc1,?,28%,1.1µM*,?,?
C=C(C)OC(C)=O,/,-2%,/,/,/
COc1ccc(N=C2S/C(=C\c3ccc(C)s3)C(=O)N2CC(C)C)cc1,-3%,0%,0%,0%,-5%
SMILES,NPC1 prom act,SMN2 splice enh,FLuc counter,Rab9 promoter act,ELG1 genotoxic
CN(C)c1ccc(N/C=C/C(=O)C(C)(C)C)cc1,4%,-27%,5.4µM*,28%,?
CCOc1cccc(C(=O)N(Cc2ccc(CC)cc2)C2CCS(=O)(=O)C2)c1 (centres undefined),/,-6%,-2%,/,/
Cc1ccccc1NC(=O)NC1(C(=O)NCC2CCCO2)CCCCC1 (centres undefined),-2%,/,1%,-3%,2%
Cc1c(C(=O)Nc2nnc(C3CC3)s2)oc2c(Cl)cccc12,17%,/,1%,1%,?
COc1cccc(CNC(=O)c2ccc3nc(-c4ccc(F)cc4)c(-c4ccc(F)cc4)nc3c2)c1,/,/,-17%,/,/
COc1ccc(-n2nc(C(=O)NCC(=O)N3CC(C)CC(C)C3)c3ccccc3c2=O)cc1 (centres undefined),-1%,/,19µM*,2%,-22%
Cc1ccc2oc(-c3ccc(Cl)c(NC(=O)c4cc5ccccc5o4)c3)nc2c1,/,6%,12µM*,/,/
CN(C(=O)CSc1nnc(Cc2cccs2)n1C1CC1)C1CCS(=O)(=O)C1 (centres undefined),8%,/,2%,0%,-2%
CC1(C)OC(=O)C(=NNc2ccc(C(=O)O)cc2)C(=O)O1,1%,/,0%,13%,1%
COc1ccc2c(C)c(CC(=O)NCCc3ccc(Cl)cc3)c(=O)oc2c1C,/,17%,2%,/,/
O=C(Nc1nc2ccccc2[nH]1)c1ccccc1O,1.8µM*,/,2.7µM*,0.89µM*,?
CC(=O)c1sc(NC(=O)c2c(F)cccc2F)nc1-c1ccccc1,3%,-2%,?,18%,5%
Clc1ccccc1CSc1snnc1-c1ccccc1,22%,-10%,21µM*,29%,?
c1ccc(COc2ccc(OCCOCCn3cncn3)cc2)cc1,1.4µM*,8.9µM*,8.5µM*,1.3µM*,5.2µM*
COc1ccc(CSc2nnc(SCc3ccc([N+](=O)[O-])cc3)s2)cc1,2%,-21%,-2%,-2%,1%
COc1ccc2[nH]cc(CCNc3nc(-c4ccc(C(=O)N(C)C)cc4)nc4ccccc34)c2c1,/,11µM*,/,/,/
CC1CCN(C(=O)c2ccc3ccccc3c2)CC1,3.5µM*,/,12µM*,2.5µM*,?
C=CCNC(=O)c1ccc(-c2nc(-c3ccccc3)cs2)cc1,?,5.6µM*,?,0.89µM*,14%
CCc1cc2cc(C(=O)N3CCN(Cc4ccccc4)CC3)sc2s1,/,-20%,17µM*,/,/
O=C(Nc1ccc2c(c1)Cc1ccccc1-2)c1ccco1,0.79µM*,11µM*,2.1µM*,0.4µM*,3.3µM*
Cc1cccc(NC(=O)CNC(=O)CN2C(=O)NC3(CCc4ccccc43)C2=O)c1C (centres undefined),0%,/,1%,8%,1%
O=C(O)CC1S/C(=N/N=C/C=C/c2ccccc2)NC1=O (centres undefined),-2%,-6%,19µM*,0%,3%
O=C(Oc1cccc(Oc2ccccc2)c1)N1CCOCC1,0%,-9%,-7%,0%,22%
CN(C)c1ccc(-c2nc(-c3ccco3)no2)cc1[N+](=O)[O-],/,/,-6%,/,/
Cc1oncc1C(=O)Nc1ccc(C(F)(F)F)cc1,?,11µM*,?,1.4µM*,?
CN1CCN(C(=O)c2cccc(COc3cc(Cl)ccc3Cl)c2)CC1,3.2µM*,10µM*,?,1.1µM*,?

# High-throughput results as filed in PubChem BioAssay.
